69 compounds from PubChem BioAssay AID2253 (Southern Research Specialized Biocontainment Screening …, 2010) can be followed below.

The structures appear in SMILES notation. Among all 2,200 compounds or so, about 1,300 (59%) were called active. The rule behind the calls is not given here. So high a share suggests a set chosen from earlier hits. The list is a sample of the results. Measured potencies and affinities stand elsewhere.

The test in a line: human monocytic cell viability reduction – S. typhimurium screen hits, cytotoxicity control for Salmonella PhoP regulon inhibitors, dose response (AID 2253). As to conditions: THP-1 viability, CellTiter-Glo luminescence, 72 h; series mostly up to 50 µM. For orientation: ATP-based viability assays read luminescence as a measure of living cells.
As for `[O-]/[N+](=C\c1ccncc1)c1ccccc1`, the outcome was inactive.

Consider `BrC(=C\c1ccccc1)/C=N/N1CCN(c2ccccn2)CC1`, for which the result was inactive.

Take `COC(=O)c1sc2ccccc2c1-n1cccc1C(=O)C(=O)Nc1ccc(Cl)cc1`: the compound was classed as inactive. As for `CC(=O)c1cccc(NC(=O)NCc2ccco2)c1`, the compound was called inactive. As to `O=C1CCCc2c1cc(C(=O)NCc1ccco1)c(=O)n2-c1ccc(Cl)cc1`, the compound was classed as inactive. As to `CCCCN(C)C(=O)c1cn(C)c2ccc(S(=O)(=O)N(C)C)cc2c1=O`, the call was inactive. Then `CO[C@H]1/C=C/O[C@@]2(C)Oc3c(C)c(O)c4c(O)c(c(C=NN5CCN(C)CC5)c(O)c4c3C2=O)NC(=O)/C(C)=C\C=C\[C@H](C)[C@H](O)[C@@H](C)[C@@H](O)[C@@H](C)[C@H](OC(C)=O)[C@@H]1C`, with “inactive”; and `O=Cc1cccn1Cc1ccccc1[N+](=O)[O-]`, with “inactive”; and `COC(=O)C1C(=O)C=C(N2CCOCC2)CC1(C)C` (centres undefined), with “inactive”.

Turning to `O=c1c2oc3ccccc3c2ncn1Cc1ccc(Cl)cc1`, the compound was classed as inactive. For the compound `CSc1nnc(NC(=O)CCc2ccccc2)s1`, the call was inactive.

Regarding `CN1CCCC(OC(=O)CCCC(=O)OC2CCCN(C)C2)C1` (centres undefined), the outcome was inactive.

Turning to `O=C(Oc1ccc[nH]c1=O)c1cc([N+](=O)[O-])cc([N+](=O)[O-])c1`, the call was inactive. In the case of `Cc1ccc2nc(C(F)OC(F)(F)F)[nH]c2c1` (centres undefined), the compound was classed as inactive. The entry for `CC(C)Cc1nc2ccc(N)cc2[nH]1` is “inactive”. Then `O=C(O)CCC(=O)NCC1OCCc2ccccc21` (centres undefined), with “inactive”. Take `CCn1cc(C(=O)O)c(=O)c2cc(OC)ccc21`: the call was inactive. The entry for `O=C(CSc1nc2[nH]ncc2c(=O)[nH]1)N1CCCCC1` is “inactive”; for `C#CCOc1ccc(Cl)cc1/C=N/O` it is “inactive”. Then `CC1CCCCN1Cc1cnc(Cl)s1` (centres undefined), with “inactive”. The entry for `CCN(CC)S(=O)(=O)c1cccc(C(=O)NC(Cc2c[nH]c3ccccc23)c2nnc3n2CCC3)c1` (centres undefined) is “inactive”; for `O=C(N/N=C/c1ccco1)c1cccc(S(=O)(=O)Nc2ccccc2Cl)c1` it is “inactive”; for `CC(=O)Oc1ccc(C(=O)[C@H]2[C@H]3C(=O)N(c4ccc5ccccc5c4)C(=O)[C@H]3[C@@H]3C=CC=NN32)cc1` it is “inactive”. For the compound `O=C(CSc1nnc2c(Cl)cc(Cl)cn12)NC1CCS(=O)(=O)C1` (centres undefined), the outcome was inactive. Turning to `O=C(CSc1nnc(-c2ccccc2)n1-c1ccc(Cl)cc1)NC1CCS(=O)(=O)C1` (centres undefined), the compound was called inactive. Regarding `COc1ccc(-c2ccc3c(N)c(C(=O)c4cccc(OC)c4)sc3n2)cc1`, the compound was called inactive. For `COc1cccc(-c2nnc(SCC(=O)Nc3ccc(OC)c(OC)c3)n2N)c1`, the call was inactive.

In the case of `COc1ccc(NC(=O)CCNS(=O)(=O)c2ccc3c(c2)CCC(=O)N3)cc1`, the compound was classed as inactive. As for `O=c1[nH]c2ccccc2n2c(=S)[nH]nc12`, the compound was classed as inactive. Turning to `CCn1ncc(/C=C/C(=O)NCc2cn(C)nc2C)c1C`, the call was inactive. Then `COc1ccc(OC)c(S(=O)(=O)N(C)CC(=O)N2CCc3ccccc3C2)c1`, with “inactive”. The entry for `COc1ccc(C(=O)N2CCN(C(=O)c3ccco3)CC2)cc1OC` is “inactive”; for `Nc1nc(CSc2nc3ccccc3[nH]2)nc(N2CCOCC2)n1` it is “inactive”. Consider `O=C(NC1CCCC1)c1ccc(Cl)s1`, for which the outcome was inactive. Consider `Cc1cc(-c2csc(NC(=O)c3ccccc3C(F)(F)F)n2)c(C)n1Cc1ccccc1`, for which the call was inactive. Turning to `O=C(OCc1nnc(-c2ccccc2)o1)c1ccc(S(=O)(=O)NCc2ccco2)cc1`, the compound was classed as inactive. As to `COC(=O)c1cccc(NC(=O)CCCOc2ccccc2)c1`, the compound was called inactive. With `O=C(Cn1nc(Cc2cccnc2)c2ccccc2c1=O)NCc1ccc2c(c1)OCO2`, the compound was called inactive.

As to `COC(=O)c1ccccc1NC(=O)NCc1ccc2c(c1)OCO2`, the outcome was inactive. Then `CC(C)(C)c1ccc(C2CC2C(=O)N/N=C\c2cc3ccccc3nc2Cl)cc1` (centres undefined), with “inactive”. As to `CCn1c(SCC(=O)N2CCCCC2)nc(O)cc1=O`, the outcome was inactive. `CCCc1cc(C(=O)Cc2ccc(C(=O)OCC)o2)c(O)cc1O`: the result was inactive. Then `O=C(NCc1cccnc1)c1cc2ccccc2oc1=O`, with “inactive”.

With `CCOC(=O)N1CCN(c2nc(C)c3c(n2)CCCC3=O)CC1`, the call was inactive. The entry for `CCCCn1c(-c2ccccc2)nc2c(=O)n(C)c(=O)[nH]c21` is “inactive”.

Consider `CCN(CC)CCNC(=O)c1cn(CC)c2cc(N3CCN(C(=O)c4ccco4)CC3)c(F)cc2c1=O`, for which the compound was called inactive. Then `O=C1C2CCCN2c2ccc(S(=O)(=O)N3CCOCC3)cc2N1Cc1ccccc1F` (centres undefined), with “inactive”; and `Cc1ccc(Oc2ccc3c(c2)C(=O)N(c2ccc(S(=O)(=O)Nc4nccs4)cc2)C3=O)cc1`, with “inactive”. Then `CCCS(=O)(=O)N1CCCC(C(=O)N2CCN(c3ccccn3)CC2)C1` (centres undefined), with “inactive”. The entry for `N=c1scc(-c2ccccc2)n1/N=C/c1ccco1` is “inactive”; for `CCCCn1c(O)c(C(CC)=Nc2ccc3c(c2)CCC3)c(=O)[nH]c1=O` it is “inactive”. Take `Cc1cccc(-n2c(N)cc(=O)[nH]c2=S)c1`: the compound was classed as inactive. Take `O=C(O)C1CC=CCC1C(=O)NC12CC3CC(CC(C3)C1)C2` (centres undefined): the result was inactive. The entry for `COC(=O)c1cc(C#N)c(Oc2ccccc2OC)nc1C` is “inactive”; for `CN(CCO)Cc1csc2ccc(Br)cc12` it is “inactive”; for `CCn1c(CNC(=O)c2cccc(C)c2)nc2ccccc21` it is “inactive”. Regarding `Nc1c(-c2ccccc2)cnn1-c1cccc([N+](=O)[O-])c1`, the call was inactive. The entry for `Cc1ccc(C)n1-c1cc([N+](=O)[O-])ccc1-n1ccnc1` is “inactive”. The entry for `CCOC(=O)c1c(NC(=O)Nc2ccc(C)cc2)sc2c1CCN(C)C2` is “inactive”. Then `NC(=O)c1c(NC(=O)CN2C(=O)CCC2=O)sc2c1CCCCC2`, with “inactive”; and `CC(C)(C)C1CCc2c(sc(NC(=O)c3cccs3)c2C(=O)N2CCCCC2)C1` (centres undefined), with “inactive”; and `C=CCN=C(NC#N)SCc1ccccc1Cl`, with “inactive”. Take `O=c1cc(-c2ccc([N+](=O)[O-])cc2)nc2cc(-c3ccc(Cl)cc3)[nH]n12`: the result was inactive. The entry for `COC(=O)c1ccc2c(=O)n(CCN3CCOCC3)c(SCC(=O)C(C)(C)C)nc2c1` is “inactive”. Then `Cc1ccc(C(=O)Oc2cccc(NC(=O)c3cccs3)c2)cc1S(=O)(=O)N1CCOCC1`, with “inactive”. The entry for `COc1ccc(CN2CCOCC2)cc1Br` is “inactive”. Take `CC(C)Cc1oc(C(=O)O)cc1CN1CCOCC1`: the compound was called inactive. Then `N#Cc1ccc(COC(=O)c2ccc3c(=O)[nH]c(CN4CCOCC4)nc3c2)cc1`, with “inactive”. Then `CCOC(=O)c1c(C)[nH]c(C)c1C(=O)COC(=O)/C=C/c1cccc(F)c1`, with “inactive”.
